Measurements published in the supplement of paper PMC8699584.
Where “and” joins values, the source holds several entries; their conditions need not be identical. Equal entries are not always repeated. Structures can show the parent of a compound that is named as a salt. ± gives the standard deviation of the averaged measurements.

What was measured:
[1] = system: Molm13; test: cell viability relative to DMSO control (bortezomib = 0%); higher = less growth inhibition; conditions: 10 nM; 72 h
Outline: (§1)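 Viability was determined with CellTiter-Glo luminescence. Acute myeloid leukemia cells (1000 per well, 50 µL) were exposed for 72 h to 679 approved and investigational compounds at a single 10 nM dose in 384-well plates. Percentages came from per-plate linear regression, setting DMSO-treated wells to 100% and positive-control-treated wells to 0%.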

[2] = system: Mv4-11; test: as above; conditions: 10 nM; 72 h
Outline: as §1

Row | Structure (SMILES) | cell viability [1] | cell viability [2]
1 | O=S(=O)(c1cccc2cnccc12)N1CCCNCC1 [HA-1077 (hydrochloride)] | 105 ± 14% | 112 ± 3.5%
2 | COC(=O)C1=CC[C@@]23CC[C@@H]([C@@](C)(/C=C/C=C(\C)C(=O)O)OC2=O)[C@@]3(OC(C)=O)CC1 [Pseudolaric Acid B] | 101 ± 3.5% | 104 ± 11%
3 | CONC(=O)c1ccccc1Nc1cc(Nc2cc(C)nn2C(C)C)ncc1Cl | 105 ± 9.6% | 105 ± 1.3%
4 | COc1ccc2cc1Oc1ccc(cc1)C[C@H]1c3cc(c(OC)cc3CCN1C)Oc1c(O)c(OC)cc3c1[C@H](C2)N(C)CC3 [Fangchinoline] | 90.9 ± 1.6% | 122 ± 9.6%
5 | CN(c1ncccc1CNc1nc(Nc2ccc3c(c2)CC(=O)N3)ncc1C(F)(F)F)S(C)(=O)=O | 98 ± 2.3% | 105 ± 8.8%
6 | O=C(Nc1ccc(CN2CCOCC2)cc1)c1ccc(-c2cccc(Cl)c2)o1 | 113 ± 2.9% | 120 ± 6%
7 | CC(CCc1ccccn1)(CCc1ccccn1)C(=O)c1ccccc1 | 112 ± 14% | 109 ± 12%
8 | CCCCCCCCCCCCCCCCCCOP(=O)([O-])OC1CC[N+](C)(C)CC1 [Perifosine (KRX-0401)] | 93.8 ± 14% | 110 ± 5.1%
9 | CC(C)(C)n1nc(-c2cccc3ccccc23)c2c(N)ncnc21 | 95.9 ± 9.6% | 110 ± 10%
10 | CCC(=O)N1CCN(c2ccc(-n3c(=O)ccc4cnc5ccc(-c6cnc7ccccc7c6)cc5c43)cc2C(F)(F)F)CC1 [Torin 1] | 104 ± 4.5% | 108 ± 6.9%
11 | COc1ccc(Cl)cc1NC(=O)Nc1cc(C)nc2ccccc12 | 129 ± 23% | 130 ± 17%
12 | C[C@@]1(C(=O)Nc2ccc(F)nc2)CCCN1c1nc(Nc2cc(C3CC3)n[nH]2)c2cccn2n1 | 117 ± 2.5% | 127 ± 2.5%
13 | O=C(Nc1cc(Cl)cc2c1[nH]c1cnccc12)c1cccnc1 | 110 ± 1.9% | 110.7 ± 0.66%
14 | CCN1CCN(Cc2ccc(Nc3ncc(F)c(-c4cc(F)c5nc(C)n(C(C)C)c5c4)n3)nc2)CC1 | 105% and 98.2% | 102% and 112%
15 | CCn1c(=O)c(-c2ccc(-c3cncs3)cc2Cl)cc2cnc(Nc3ccc(N4CCN(C)CC4)cc3)nc21 | 106 ± 6.4% | 111 ± 10%
16 | O=c1oc2c(O)c(O)cc3c(=O)oc4c(O)c(O)cc1c4c23 [Ellagic acid] | 92.5 ± 28% | 99.5 ± 11%
17 | CNS(=O)(=O)c1ccccc1Nc1nc(Nc2ccc(N3CCN(C)CC3)cc2OC)ncc1Cl [ALK inhibitor 2] | 98.9 ± 20% | 104 ± 16%
18 | CNS(=O)(=O)C[C@H]1CC[C@H](N(C)c2[nH]cnc3nccc2-3)CC1 [Oclacitinib] | 96.5 ± 22% | 107 ± 18%
19 | Cc1ccc(F)c(NC(=O)Nc2ccc(-c3cccc4[nH]nc(N)c34)cc2)c1 | 72.2 ± 9.9% | 97.7 ± 10%
20 | Cn1cc(C2=C(c3cn(CCCSC(=N)N)c4ccccc34)C(=O)NC2=O)c2ccccc21 [Ro 31-8220 Mesylate] | 108 ± 2.3% | 102 ± 4%
21 | CO[C@@H]1[C@H](N(C)C(=O)c2ccccc2)C[C@H]2O[C@]1(C)n1c3ccccc3c3c4c(c5c6ccccc6n2c5c31)C(=O)NC4 | 76.2 ± 3% | 87.82 ± 0.66%
22 | O=C(Nc1ccc2[nH]nc(-c3ccncc3)c2c1)[C@@H]1CCN(CC(=O)N2CCN(c3ccc(-c4ncccn4)cc3)CC2)C1 | 92 ± 12% | 95.8 ± 19%
23 | COc1cc(N2CCC(N)CC2)ccc1Nc1ncc(Cl)c(-c2c[nH]c3ccccc23)n1 | 86 ± 2.5% | 93.3 ± 5.9%
24 | COc1cc2ncn(-c3cc(OCc4ccccc4S(C)(=O)=O)c(C#N)s3)c2cc1OC | 83.4 ± 8.5% | 104 ± 5.9%
25 | Nc1ncnc2c1c(-c1cccc(OCc3ccccc3)c1)cn2C1CC(CN2CCCC2)C1 (stereo not drawn) | 103 ± 13% | 96.5 ± 2.5%

Row | Structure (SMILES) | cell viability [1] | cell viability [2]
26 | O=c1cc(N2CCOCC2)oc2c(-c3ccccc3)cccc12 | 107 ± 28% | 104 ± 16%
27 | CN(N=O)C(=O)N[C@@H](C=O)[C@@H](O)[C@H](O)[C@H](O)CO [Streptozocin] | 89.4 ± 24% | 108 ± 4.5%
28 | CC[C@@H]1C(=O)N(C)c2cnc(Nc3ccc(C(=O)N[C@H]4CC[C@H](N5CCN(CC6CC6)CC5)CC4)cc3OC)nc2N1C(C)C [Volasertib (BI 6727)] | 104.1 ± 0.8% | 117 ± 15%
29 | Cc1ncc(CO)c(CO)c1O [Pyridoxine] | 95.3 ± 26% | 114 ± 20%
30 | CCN(CC)CCCCNc1ncc2cc(-c3cc(OC)cc(OC)c3)c(NC(=O)NC(C)(C)C)nc2n1 | 114% and 117% | 113% and 119%
31 | COc1cc2ncc(-c3ccccc3)nc2cc1OC | 101 ± 4.1% | 113 ± 9.7%
32 | CCS(=O)(=O)N1CC(CC#N)(n2cc(-c3ncnc4[nH]ccc34)cn2)C1 | 122 ± 31% | 105 ± 8.7%
33 | Cc1cn(-c2cc(NC(=O)c3ccc(C)c(Nc4nccc(-c5cnccn5)n4)c3)cc(C(F)(F)F)c2)cn1 [Radotinib] | 100 ± 2.6% | 107 ± 13%
34 | O=c1ncn2nc(Sc3ccc(F)cc3F)ccc2c1-c1c(Cl)cccc1Cl | 89.6 ± 1.7% | 108 ± 6.4%
35 | CCCCCCCCCC(=O)CC(O)S(=O)(=O)O (stereo not drawn) [Sodium houttuyfonate] | 108 ± 1.5% | 106 ± 1.1%
36 | O=c1c(-c2ccc(O)cc2)coc2cc(O)cc(O)c12 [Genistein] | 104 ± 4.5% | 122 ± 24%
37 | Cc1nc(NC(=O)N2CCC[C@@H]2C(N)=O)sc1-c1ccnc(C(C)(C)C(F)(F)F)c1 [BYL-719(Alpelisib)] | 113 ± 6.5% | 102 ± 15%
38 | O=C(NCc1ccccc1)c1csc(Nc2ccncn2)n1 [Thiazovivin] | 115 ± 7.6% | 113 ± 3.7%
39 | Nc1nc2cc(-c3ccc4ncc(C(=O)N5CCOCC5)n4c3)ccc2o1 | 98.5 ± 2.2% | 105 ± 16%
40 | Cn1cc(C2=C(c3cn(CCCN)c4ccccc34)C(=O)NC2=O)c2ccccc21 [Bisindolylmaleimide VIII (acetate)] | 111 ± 18% | 119 ± 26%
41 | C=CC(=O)Nc1cc(Nc2nccc(-c3cn(C)c4ccccc34)n2)c(OC)cc1N(C)CCN(C)C [AZD-9291 mesylate] | 102 ± 5.5% | 94.8 ± 6.1%
42 | C[N+](C)(C)CC(=O)O [Betaine hydrochloride] | 86.4 ± 9.4% | 101 ± 9.6%
43 | COCCN1CCN(Cc2ccc(-c3n[nH]c4c3C(=O)c3c(NC(=O)NN5CCOCC5)cccc3-4)cc2)CC1 | 70.99 ± 0.17% | 55.6 ± 8.7%
44 | Oc1cc(O)cc(/C=C/c2ccc(O)c(O)c2)c1 [Piceatannol] | 101 ± 6.1% | 108 ± 11%
45 | N#Cc1c(O)c2c(-c3ccc(-c4ccccc4O)cc3)csc2[nH]c1=O | 111 ± 27% | 93.9 ± 14%
46 | NCCCNc1ccc(Nc2nccc(Nc3cc(C4CC4)[nH]n3)n2)cc1 | 94.71 ± 0.31% | 110 ± 7.2%
47 | O=C1NC(=O)/C(=C\c2ccc3nccnc3c2)S1 | 116 ± 13% | 104 ± 13%
48 | COc1ncc(-c2ccc3nccc(-c4ccnnc4)c3c2)cc1NS(=O)(=O)c1ccc(F)cc1F | 61.5 ± 19% | 76.1 ± 1.9%
49 | O=C(NC(CO)c1ccc(F)c(Cl)c1)c1cc(-c2[nH]ncc2-c2cccc(Cl)c2)c[nH]1 (stereo not drawn) | 116 ± 16% | 110 ± 7.8%
50 | Cc1cc(C)c(/C=C2\C(=O)Nc3ccccc32)[nH]1 [Semaxanib (SU5416)] | 82.4 ± 11% | 98 ± 16%

Row | Structure (SMILES) | cell viability [1] | cell viability [2]
51 | Cc1cc2c(F)c(Oc3ncnn4cc(OC[C@@H](C)OC(=O)[C@H](C)N)c(C)c34)ccc2[nH]1 | 101 ± 38% | 106 ± 5.3%
52 | CC(C)NCC(O)c1ccc(O)c(O)c1 (stereo not drawn) [Isoprenaline hydrochloride] | 114 ± 3.4% | 101 ± 17%
53 | CCCS(=O)(=O)Nc1ccc(F)c(C(=O)c2c[nH]c3ncc(-c4ccc(Cl)cc4)cc23)c1F [Vemurafenib (PLX4032, RG7204)] | 101 ± 7% | 105 ± 1.1%
54 | N#CC(=C(/N)Sc1ccccc1N)/C(C#N)=C(\N)Sc1ccccc1N | 99.3 ± 16% | 104 ± 7%
55 | COc1cc(N2CCC(N3CCN(C)CC3)CC2)ccc1Nc1ncc(Cl)c(Nc2ccccc2P(C)(C)=O)n1 [Brigatinib] | 115 ± 41% | 108 ± 28%
56 | CCOc1cn(-c2ccc(F)cc2C)nc1C(=O)Nc1ccc(Oc2ccnc3cc(OC)c(OC)cc23)c(F)c1 | 112 ± 20% | 109 ± 2.8%
57 | CCc1cc2c(=O)c(-c3nc4ccccc4s3)coc2c(CN2CCCCC2)c1O | 129 ± 34% | 123 ± 5.4%
58 | COc1ccc(CNc2nc(N(CCO)CCO)nc3c2ncn3C(C)C)cc1 | 102 ± 7% | 104 ± 8.2%
59 | Cc1nc(Nc2ncc(C(=O)Nc3c(C)cccc3Cl)s2)cc(N2CCN(CCO)CC2)n1 [Dasatinib monohydrate] | 80.8 ± 25% | 106 ± 9.4%
60 | COc1cc2ncnc(Nc3ccc(F)c(Cl)c3)c2cc1OCCCN1CCOCC1 [Gefitinib] | 114.4 ± 0.96% | 120 ± 1.4%
61 | O=C1NCCc2[nH]c(-c3ccncc3)cc21 | 115 ± 14% | 115 ± 6.7%
62 | CCCCNc1ncc(-c2ccc(CN3CCOCC3)cn2)c(NC2CCC(O)CC2)n1 (stereo not drawn) | 94.6 ± 6.1% | 99.9 ± 5.7%
63 | N#C/C(=C\c1ccc(O)c(O)c1)C(=O)NCc1ccccc1 [AG-490 (Tyrphostin B42)] | 103 ± 5.9% | 105 ± 1.8%
64 | Nc1ncnc2n[nH]c(Nc3ccc(F)cc3)c12 | 102 ± 11% | 105 ± 3.4%
65 | CC(=O)c1cnc2ccc(-c3cc(Cl)c(O)c(Cl)c3)nc2c1N[C@H]1CC[C@H](CN(C)C)CC1 | 95.1 ± 17% | 80.6 ± 6.8%
66 | O=c1cc(-c2ccc(O)cc2)oc2cc(O)cc(O)c12 [Apigenin] | 86.9 ± 19% | 95.3 ± 2.3%
67 | O=C1C(Cl)=C(NCCN2CCOCC2)C(=O)c2ncccc21 | 111 ± 23% | 121 ± 2.5%
68 | C=CC(=O)Nc1cccc(Nc2nc(Nc3ccc(OCCOC)cc3)ncc2F)c1 | 103 ± 10% | 110 ± 6.4%
69 | O=C(Nc1cc(C(F)(F)F)ccc1N1CCCCC1)c1ccncc1 | 99.5 ± 9.8% | 129 ± 17%
70 | Cc1cc(Nc2nn(-c3ccccc3)c(=O)c3ccccc23)n[nH]1 [Phthalazinone pyrazole] | 94.1 ± 9.4% | 101 ± 15%
71 | CNC(=O)c1ccccc1Nc1nc(Nc2ccc(N3CCNCC3)cc2)ncc1Cl | 17.4 ± 13% | 23 ± 6.8%
72 | O=S(=O)(NCCNC/C=C/c1ccc(Br)cc1)c1cccc2cnccc12 [H-89 (hydrochloride)] | 114 ± 19% | 109 ± 5.8%
73 | c1cc(-c2cnn3cc(-c4ccc(OCCN5CCCCC5)cc4)cnc23)ccn1 [Dorsomorphin dihydrochloride] | 58.3 ± 6.7% | 65.7 ± 3.6%
74 | COc1cc2ncnc(Nc3ccc(F)c(Cl)c3)c2cc1OCCCN1CCOCC1 [Gefitinib (ZD1839)] | 110 ± 23% | 116 ± 1.7%
